# Most compounds without a hit are left out; they make up all but 1.5% or so of the library.
# E coli Lon inh = inhibitors of E. coli Lon protease; 0.42% of 360,000 active; purified E. coli Lon protease, fluorescence polarization; P0A9M0; inhibition, % at 7.94 µM; in the data active = inhibition above about 13%, passing the limit was not always enough;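 note: 0% = enzyme with probe and DMSO and 100% = no enzyme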
# MEX-5 binding = C. elegans MEX-5 TCR-2 RNA binding activity; Q9XUB2; 0.38% of 300,000 active; activity score (negative = inhibition of binding), % at 10 µM; MEX-5/FITC-TCR2 RNA binding, fluorescence polarization; hits give low values;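 active = inhibition past about -25% in most replicates, and total fluorescence under double the plate's negative control median, limit read from the data; inconclusive = replicates evenly split on the limit, or fluorescence at least double controls; inactive = too little inhibition in most replicates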;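 note: 0% = DMSO and -100% = 5 µM competing unlabeled TCR2 RNA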
# MCL1-BIM inh = MCL1-BIM-BH3 interaction inhibition (human); GST-MCL1 / FITC-Bim-BH3 fluorescence polarization; inhibition, % at 10.9 µM; 0.68% of 320,000 active;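 active = inhibition above the mean inhibition of all tested compounds plus 3 SD, set per campaign, cut at about 40% in these data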;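 note: 0% = DMSO wells and 100% = unlabeled Bim-BH3 peptide control; higher means more loss of mP so more displacement of Bim peptide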
# Target sequence (Q07820 whole entry, looked up): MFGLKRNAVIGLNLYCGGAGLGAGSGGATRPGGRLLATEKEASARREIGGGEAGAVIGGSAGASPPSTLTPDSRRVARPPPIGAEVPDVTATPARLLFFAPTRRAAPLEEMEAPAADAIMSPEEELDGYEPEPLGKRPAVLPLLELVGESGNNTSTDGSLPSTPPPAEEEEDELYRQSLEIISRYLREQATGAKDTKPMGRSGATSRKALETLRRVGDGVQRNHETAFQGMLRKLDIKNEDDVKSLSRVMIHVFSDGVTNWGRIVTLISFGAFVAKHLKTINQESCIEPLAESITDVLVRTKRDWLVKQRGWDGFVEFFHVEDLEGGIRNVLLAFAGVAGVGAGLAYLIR
# GLD-1 TGE inh = GLD-1-TGE RNA interaction inhibition (C. elegans); purified GLD-1 + fluorescein TGE RNA, fluorescence polarization; inhibition, % at 5.96 µM; Q17339; 0.44% of 320,000 active; AID 2280;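 active = percent inhibition above a per-plate cutoff, the plate mean of test compounds plus 3 SD, cut at about 30% in these data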;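 note: 0% = DMSO wells with GLD-1 and probe and 100% = wells lacking GLD-1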
# EBV gp42 block = inhibitors of Epstein-Barr virus glycoprotein 42. 0.42% of 220,000 active. Fluorescence polarization binding assay, mP read-out. inhibition, % (tested at 21.74 µM); in the data active = inhibition above about 50%
# BCLXL inh = blocks human Bcl-xL binding to Bim BH3 peptide; Q07817; GST-Bcl-xL / FITC-Bim BH3 peptide fluorescence polarization; inhibition, % at 10.9 µM; 0.7% of 320,000 active; AID 2129;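 active = inhibition above the mean of all tested compounds plus 3 SD, cutoff set per campaign, cut at about 30% in these data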;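 note: 0% = DMSO wells and 100% = unlabeled Bim-BH3 peptide competitor; inhibitors lower millipolarization by displacing the labeled peptide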
# Target sequence (Q07817 whole entry, looked up): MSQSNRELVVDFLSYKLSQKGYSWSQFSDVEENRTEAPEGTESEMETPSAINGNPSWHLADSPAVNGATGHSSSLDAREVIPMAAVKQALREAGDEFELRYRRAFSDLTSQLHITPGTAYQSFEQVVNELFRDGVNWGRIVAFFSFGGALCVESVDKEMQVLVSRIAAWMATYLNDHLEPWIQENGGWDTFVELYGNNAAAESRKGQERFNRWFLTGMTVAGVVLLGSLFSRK
# The depositor's hits bear a star; ? = inconclusive; · = no result shown; + = active, no number.
SMILES,E coli Lon inh,MEX-5 binding,MCL1-BIM inh,GLD-1 TGE inh,EBV gp42 block,BCLXL inh
N=C1/C(=C/c2ccc(-c3cccc(C(=O)O)c3)o2)C(=O)N=C2SC=C(c3ccccc3)N12,-42,0,28,-3,67*,12
O=Cc1ccc(-c2ccccc2C(=O)O)o1,-13,1,0,-4,-9,3
O=C(Nc1nccs1)c1ccc(-c2ccc([N+](=O)[O-])cc2)o1,5,-43*,-22,1,-37,-8
Cc1cc(C)n2c(SC/C(O)=C(\C#N)c3nc4ccccc4[nH]3)nnc2n1,-8,-6,27,2,67*,8
O=C1CCCC(O)=C1N=Nc1ccc2c(c1)OCO2,-22,7,-8,-10,-58,-6
O=C(C[n+]1cc(Br)cc2ccccc21)c1ccccc1,-116,1,45*,-31,·,49*
Oc1oc(-c2ccccc2)nc1/C=N/c1nccs1,-9,-9,2,2,-26,8
COc1ccccc1Nc1nc2ccc(C)cc2cc1C#N,1,-3,-3,4,57*,0
CC1OC(Oc2c(-c3cc(O)c(O)c(O)c3)oc3cc(O)cc(O)c3c2=O)C(O)C(O)C1O (stereo not given),-3,-48*,·,·,0,·
CCC(=O)Nc1ccc(Cl)c(NC(=O)c2c(OC)cccc2OC)c1,6,1,2,4,13,4
COC(=O)CCC(=O)OC1(C)C(=O)C2=CN(Cc3ccc(OC)cc3)C(c3ccc(OC)cc3)=CC2=C(Br)C1=O (stereo not given),-42,-8,6,6,·,11
CCOC(=O)/C=c1\s/c(=C\c2ccc3cc(OC)ccc3c2)c(=O)n1CC(=O)NCc1ccc2c(c1)OCO2,-5,-31*,3,3,-42,7
O=C(c1ccco1)N1CCN(c2ncnc3c(-c4ccc(Cl)cc4)nsc23)CC1,-7,-29*,9,4,·,6
CC(C)OCC(O)CN1CCN(CCN2C(=O)c3cccc4cccc(c34)C2=O)CC1 (stereo not given),-4,-59*,0,14,·,-3
COc1ccc(NC(=O)c2cc(S(=O)(=O)N3CCCC3)ccc2C)cn1,9,·,42*,29,·,35*
CC(C)NC(=O)N(C)C[C@@H]1OCCCC[C@@H](C)Oc2ccc(NC(=O)Nc3ccc(F)cc3)cc2C(=O)N([C@H](C)CO)C[C@@H]1C,-2,·,·,·,·,·
CC(=O)C(=Nc1ccccc1Cl)NNc1ccc(Cl)cc1,0,-8,31,5,6,31*
C=CCc1cccc(C=Nc2cc(Br)ccc2O)c1O,-7,1,7,3,101*,8
COc1cc2cc(C#N)c(SCC(=O)N3CCOCC3)nc2cc1OC,-5,3,9,-1,-5,10
Clc1ccc(OCc2nnc(-c3ccccc3Br)o2)c(Cl)c1,-4,2,6,0,91*,6
COc1ccccc1C(=O)N/C(=C/c1ccco1)C(=O)Nc1cccc(C(=O)O)c1,-25,-6,29,14,·,31*
COc1ccc(N2CCN(C3CCCCC3NS(=O)(=O)c3ccc(Cl)cc3)CC2)cc1 (stereo not given),8,0,-2,-12,·,-2
CCN(CC)c1ccc(/C=N/NC(=O)c2cccc(S(=O)(=O)Nc3ccccc3OC)c2)cc1,4,2,4,3,-63,-1
CCCC(C)C(=O)Nc1ccc(Cl)cn1 (stereo not given),-3,-1,3,8,-16,162*
COc1cc(/C=C2/N=C(c3ccccc3)OC2=O)c(F)cc1OCc1ccccc1,3,-60*,30,-1,·,6
SMILES,E coli Lon inh,MEX-5 binding,MCL1-BIM inh,GLD-1 TGE inh,EBV gp42 block,BCLXL inh
CCOc1ccccc1OCCCC(=O)NNC(=O)c1ccc(F)cc1,1,·,·,0,·,·
O=C1C2C3C=CC(C3)C2C(=O)N1CNc1ccc(O)cc1 (stereo not given),·,-1,34,15,-16,30*
Clc1cc(Cl)c2nc(N3CCCCC3)sc2c1,0,-1,-2,3,-21,-3
O=C(O)c1ccccc1Nc1cc(Cl)c2nonc2c1[N+](=O)[O-],1,-3,15,4,·,16
COC(=O)C1=C(O)/C(=C\c2cc(C)n(-c3ccccc3C)c2C)N=C1C,-7,1,44*,27,17,42*
COc1ccc(C#Cc2c(C=O)n(C)c3ccccc23)cc1,-5,·,9,-5,·,8
COc1cc(C(CCN2CCCC2)c2c(OC)cc(OC)c3c(-c4ccccc4)cc(=O)oc23)cc(OC)c1OC (stereo not given),-9,-48*,-7,2,-8,-3
O=C(Nc1ccccc1)c1nn(-c2ccccc2)c(=O)cc1C(F)(F)F,-2,-30*,4,-1,18,4
Cc1occc1-c1nnc(SCC(=O)c2c[nH]c3ccccc23)n1C,-4,·,-6,-4,144*,1
O=C1CS/C(=N\N=C\c2ccco2)N1c1ccccc1,-3,1,21,-3,7,7
CCCCC1(C)OC(=O)C(=Cc2ccc(N(CC)CC)cc2)C(=O)O1 (stereo not given),-13,?,-22,-5,75*,-13
CC(=O)[C@H]1[C@@H]2C(=O)N(c3cccc(Cl)c3)C(=O)[C@@H]2[C@H]2c3ccccc3C=CN21,-18,-18,51*,34*,21,61*
Cc1cc(NC(=O)CSc2nc3c(c(=O)n2CCc2ccccc2)SC(C)C3)no1 (stereo not given),0,0,0,-5,3,31*
CC1CCC2(CC1)NC(=S)N(c1ccccc1)N2 (stereo not given),1,0,-5,9,17,4
Cc1ccc(C(=O)/C=C/Nc2cccc(O)c2)cc1,0,-2,40*,13,-12,40*
Cc1ccc(-n2c(SC3CCOC3=O)nc3ccccc3c2=O)cc1 (stereo not given),·,1,9,4,4,31*
COc1cccc(CN(C(=O)COc2ccc(C)cc2)C2CCS(=O)(=O)C2)c1 (stereo not given),-6,-2,0,3,·,-2
CCC(C(=O)Nc1cc(OC)c(NC(=O)c2ccccc2)cc1OC)c1ccccc1 (stereo not given),2,0,-4,2,·,-1
Cc1ccc(S(=O)(=O)C(C#N)c2nc3ccccc3nc2N2CC(C)OC(C)C2)cc1C (stereo not given),-12,-59*,9,6,-9,11
CCCc1cc(NCCCN2CCOCC2)n2c(nc3ccccc32)c1C#N,2,2,-3,5,16,0
